# Laboratory results published in PubChem BioAssay (NCATS).
# Results filed as inconclusive are left out. A call without a number means that no potency is given here. Values without a mark were called inactive. The source made the active and inactive calls. The call rests on the fitted dose curve; in most records, active means well fitted curve in the direction sought with a large enough effect; inconclusive means small, poorly fitted or top-dose-only effect, or another doubt; inactive means no such curve, though single readings can be large; an effect the other way counts as inactive or inconclusive.
# Tests used:
# NIH3T3 = experiment: Cytotoxic Profiling of Annotated Libraries Using Quantitative High-Throughput Screening (AID 1296008); settings: Five cell lines viability, CellTiter-Glo ATP luminescence, 48-72 h; max response: hits give low values; further: nearly all actives have a fitted effect of over 60% in size
# In short: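 Cells exposed to compounds for 48 or 72 hr at 37 degrees Celsius. Viability read as ATP-coupled luminescence with CellTiter-Glo after 10 min at room temperature.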
# MCC-13 = experiment: qHTS assay to identify novel small-molecules to repurpose for Merkel cell carcinoma treatment (AID 1296009); settings: MCC and control cell lines, CellTiter-Glo viability, 72 h; series mostly up to 46 µM; further: nearly all actives have a fitted effect of over 60% in size
# In short: (§1)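 Cells were treated for 72 hr at 37 degree celsius with compounds in 8- or 11-point dose response. Viability was read by CellTiter-Glo luminescence, normalized to no-cell (cytotoxicity) and DMSO controls.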
# MCC-26 = experiment: as above; settings: MCC and control cell lines, CellTiter-Glo viability, 72 h; series mostly up to 46 µM
# In short: as §1
# MKL-1 = experiment: as above; settings: MCC and control cell lines, CellTiter-Glo viability, 72 h; series mostly up to 46 µM
# In short: as §1
# MKL-2 = experiment: as above; settings: MCC and control cell lines, CellTiter-Glo viability, 72 h; series mostly up to 46 µM
# In short: as §1
# UISO = experiment: as above; settings: MCC and control cell lines, CellTiter-Glo viability, 72 h; series mostly up to 46 µM
# In short: as §1
# WaGa = experiment: as above; settings: MCC and control cell lines, CellTiter-Glo viability, 72 h; series mostly up to 46 µM
# In short: as §1
# C33A = experiment: Primary qHTS to identify gynecologic anti-cancer compounds using libraries of approved drugs and bioactive compounds (AID 1345084); settings: Gynecologic cancer cell panel viability, ATPlite luminescence, 48 h; series mostly up to 57.5 µM; further: nearly all actives have a fitted effect of over 55% in size; further: potency means the concentration at half of the fitted maximal effect
# In short: (§2)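 Cytotoxicity screen measuring ATP content by luciferase luminescence. Each compound is applied at five concentrations for 48 h at 37 C with 5% CO2.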
# CAOV3 = experiment: as above; settings: Gynecologic cancer cell panel viability, ATPlite luminescence, 48 h; series mostly up to 57.5 µM
# In short: as §2
# CASKI = experiment: as above; settings: Gynecologic cancer cell panel viability, ATPlite luminescence, 48 h; series mostly up to 57.5 µM
# In short: as §2
# Es-2 = experiment: as above; settings: Gynecologic cancer cell panel viability, ATPlite luminescence, 48 h; series mostly up to 57.5 µM
# In short: as §2
# HeLa = experiment: as above; settings: Gynecologic cancer cell panel viability, ATPlite luminescence, 48 h; series mostly up to 57.5 µM
# In short: as §2
# Hek293T = experiment: as above; settings: Gynecologic cancer cell panel viability, ATPlite luminescence, 48 h, control line for the selectivity index; series mostly up to 57.5 µM
# In short: as §2
# JEG-3 = experiment: as above; settings: Gynecologic cancer cell panel viability, ATPlite luminescence, 48 h; series mostly up to 57.5 µM
# In short: as §2
# OV90 = experiment: as above; settings: Gynecologic cancer cell panel viability, ATPlite luminescence, 48 h; series mostly up to 57.5 µM
# In short: as §2
# PA-1 = experiment: as above; settings: Gynecologic cancer cell panel viability, ATPlite luminescence, 48 h; series mostly up to 57.5 µM
# In short: as §2
# SKOV3 = experiment: as above; settings: Gynecologic cancer cell panel viability, ATPlite luminescence, 48 h; series mostly up to 57.5 µM
# In short: as §2
Structure (SMILES),max response (NIH3T3) [%],Potency (MCC-13),Potency (MCC-26),Potency (MKL-1),Potency (MKL-2),Potency (UISO),Potency (WaGa),Potency (C33A),Potency (CAOV3),Potency (CASKI),Potency (Es-2),Potency (HeLa),Potency (Hek293T),Potency (JEG-3),Potency (OV90),Potency (PA-1),Potency (SKOV3)
CCc1cccc2c(CCO)c[nH]c12,1.36,inactive,inactive,inactive,inactive,inactive,inactive,inactive,inactive,inactive,inactive,inactive,inactive,inactive,inactive,inactive,inactive
CN1Cc2cc(C(=O)N3CCC(C4CCNCC4)CC3)ccc2NC(CC(=O)O)C1=O (stereo unspecified),-2.76,inactive,inactive,inactive,inactive,inactive,inactive,inactive,inactive,inactive,inactive,inactive,inactive,inactive,inactive,inactive,
CC1c2ccccc2CN1NC(=O)c1ccc(Cl)c(S(N)(=O)=O)c1 (stereo unspecified),2.57,inactive,inactive,inactive,inactive,inactive,inactive,inactive,inactive,inactive,inactive,inactive,inactive,inactive,inactive,inactive,inactive
C[C@H]1C[C@H](O)c2ccsc2S1(=O)=O,1.66,inactive,inactive,inactive,inactive,inactive,inactive,inactive,inactive,inactive,inactive,inactive,inactive,inactive,inactive,inactive,
CN1[C@@H]2CC[C@H]1CC(NC(=O)n1c(=O)[nH]c3ccccc31)C2 (stereo partly specified),1.08,inactive,inactive,inactive,inactive,inactive,inactive,inactive,inactive,inactive,inactive,inactive,inactive,inactive,,inactive,inactive
COC(=O)c1cc(Cl)ccc1NS(=O)(=O)C(F)(F)F,-7.02,inactive,inactive,inactive,inactive,inactive,inactive,,25.1 µM (active),inactive,,,inactive,inactive,inactive,inactive,inactive
